Data from PMC5836133, “The intracellular immune receptor Rx1 regulates the DNA-binding activity of a Golden2-like transcription factor”.
In all, about 16,000 sequences were measured (“e-score”: median about -0.044, highest 2% from about 0.38 on). Only a selection was taken, and the highest values are over-represented in it overall.

Target: T1, GST-NbGlk1(82-244) (Nicotiana benthamiana)
T1 chain: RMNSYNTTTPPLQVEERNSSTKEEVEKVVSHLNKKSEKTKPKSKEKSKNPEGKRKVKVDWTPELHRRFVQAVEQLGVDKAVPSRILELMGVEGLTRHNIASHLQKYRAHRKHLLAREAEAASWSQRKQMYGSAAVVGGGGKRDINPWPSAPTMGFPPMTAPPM
Test: protein-binding microarray; NbGlk1 is a Golden2-like transcription factor of Nicotiana benthamiana; high values mean tight binding
Details: protein: recombinant; tags: GST (pTH6838); dsDNA, one strand shown

| Sequence | binding signal |
| --- | --- |
| AATGAAAT | 0.236 ± 0.00744 E-score |
| AAATCACT | 0.26 ± 0.0391 E-score |
| AGGTAAAT | 0.205 ± 0.0739 E-score |
| AATCATAG | 0.246 ± 0.0935 E-score |
| ATATATCG | 0.276 ± 0.0574 E-score |
| ACAAGAGA | 0.277 ± 0.0453 E-score |
| ATCTTGAA | 0.286 ± 0.0202 E-score |
| AGGAATCC | 0.422 ± 0.0123 E-score |
| ATTTTTAG | 0.235 ± 0.0033 E-score |
| ATCGCCAA | 0.206 ± 0.00895 E-score |
| ATCTGCGC | 0.317 ± 0.0626 E-score |
| ATAGTAGA | 0.201 ± 0.11 E-score |
| AATTTTAG | 0.222 ± 0.0121 E-score |
| ATCCTAGC | 0.237 ± 0.018 E-score |
| ATATATGG | 0.224 ± 0.0844 E-score |
| ATCTTATA | 0.342 ± 0.00345 E-score |
| CAAATCTA | 0.412 ± 0.0148 E-score |
| ATTCTCTG | 0.358 ± 0.0226 E-score |
| ACACAATA | 0.226 ± 0.0401 E-score |
| AGATCCGG | 0.291 ± 0.0113 E-score |
| ATCCTCGC | 0.205 ± 0.0887 E-score |
| AAGAGATT | 0.4 ± 0.035 E-score |
| AATCGTGC | 0.299 ± 0.027 E-score |
| CACGTATC | 0.216 ± 0.0457 E-score |
| AGTATCTA | 0.305 ± 0.0244 E-score |

| Sequence | binding signal |
| --- | --- |
| AATCGCAT | 0.274 ± 0.0414 E-score |
| AAGATTTC | 0.477 ± 0.00488 E-score |
| AAGATTTG | 0.3926 ± 0.000402 E-score |
| AATCCAAG | 0.394 ± 0.00595 E-score |
| ATCCGGAA | 0.332 ± 0.0273 E-score |
| AATAGAAT | 0.2556 ± 0.00204 E-score |
| ATTCGGGA | 0.286 ± 0.0532 E-score |
| AATCCCCA | 0.346 ± 0.00463 E-score |
| ATTACACC | 0.334 ± 0.0466 E-score |
| AAATTTCC | 0.305 ± 0.0382 E-score |
| AGAGATTG | 0.325 ± 0.048 E-score |
| AATCGCGT | 0.352 ± 0.0711 E-score |
| ATTGCGTC | 0.2709 ± 0.000439 E-score |
| AAAAATAA | 0.229 ± 0.0366 E-score |
| ATAAATCC | 0.244 ± 0.0187 E-score |
| AAATCTTC | 0.446 ± 0.0208 E-score |
| AAGTAGAT | 0.216 ± 0.0697 E-score |
| CACGATCG | 0.23 ± 0.0866 E-score |
| AAATCATA | 0.343 ± 0.0134 E-score |
| CAATCCTA | 0.288 ± 0.0058 E-score |
| AAATCCGT | 0.401 ± 0.0483 E-score |
| AATCCATT | 0.38 ± 0.039 E-score |
| ATCCCTTA | 0.215 ± 0.0752 E-score |
| CACAAATC | 0.274 ± 0.0179 E-score |
| AATCACGG | 0.256 ± 0.0042 E-score |

| Sequence | binding signal |
| --- | --- |
| ATGGTATC | 0.2 ± 0.0619 E-score |
| ACAAATCT | 0.374 ± 0.0338 E-score |
| ATCGTGTA | 0.262 ± 0.115 E-score |
| ATATGGAA | 0.219 ± 0.0165 E-score |
| CAGAATCA | 0.373 ± 0.00814 E-score |
| ATTCTTTA | 0.258 ± 0.0767 E-score |
| ACGCAATC | 0.4798 ± 0.00123 E-score |
| AGTCAGAT | 0.208 ± 0.0487 E-score |
| ACATATCT | 0.344 ± 0.0128 E-score |
| ATCTCATC | 0.312 ± 0.051 E-score |
| AATCTAGT | 0.421 ± 0.0336 E-score |
| AGATATTC | 0.451 ± 0.0112 E-score |
| AAAGATTC | 0.401 ± 0.00855 E-score |
| CAAAATCC | 0.42 ± 0.00492 E-score |
| ACTAAAAT | 0.281 ± 0.0324 E-score |
| AAATTCGC | 0.284 ± 0.0251 E-score |
| AAATCTCT | 0.392 ± 0.0226 E-score |
| AATCCCGT | 0.366 ± 0.0273 E-score |
| AATCACAA | 0.346 ± 0.0519 E-score |
| ACGCGATA | 0.252 ± 0.00347 E-score |
| AAATCTGG | 0.466 ± 0.00695 E-score |
| CAATCCGA | 0.35 ± 0.00607 E-score |
| AATCTTCC | 0.361 ± 0.0433 E-score |
| ATCGGAAA | 0.25 ± 0.0729 E-score |
| AATCTGTG | 0.411 ± 0.0099 E-score |

| Sequence | binding signal |
| --- | --- |
| ATTGCATG | 0.221 ± 0.0421 E-score |
| ATATAGAA | 0.254 ± 0.0436 E-score |
| AATCGCAG | 0.224 ± 0.0787 E-score |
| AAGATCCT | 0.339 ± 0.00784 E-score |
| AAAAAATT | 0.204 ± 0.0566 E-score |
| AGAAGATC | 0.383 ± 0.0277 E-score |
| AGATTGCC | 0.4477 ± 0.0014 E-score |
| AAGAAATA | 0.222 ± 0.0864 E-score |
| ACAATCCG | 0.334 ± 0.019 E-score |
| AGAATTCT | 0.299 ± 0.0757 E-score |
| AATATCCG | 0.426 ± 0.013 E-score |
| ACGATCTA | 0.252 ± 0.0264 E-score |
| AGATTTTA | 0.414 ± 0.0235 E-score |
| AGATTCGA | 0.389 ± 0.00837 E-score |
| ATAGAGAA | 0.231 ± 0.0678 E-score |
| ACGATCTG | 0.298 ± 0.0786 E-score |
| ATTTTGCG | 0.293 ± 0.0239 E-score |
| ATAGATTC | 0.437 ± 0.0195 E-score |
| ACGATTTG | 0.264 ± 0.0306 E-score |
| CAATCAGC | 0.22 ± 0.0614 E-score |
| ATTTCGGG | 0.27 ± 0.0618 E-score |
| AGTATCCA | 0.265 ± 0.00779 E-score |
| AATCCACG | 0.406 ± 0.0241 E-score |
| ATCCTTGA | 0.218 ± 0.0175 E-score |
| AGATCGTG | 0.339 ± 0.0193 E-score |

| Sequence | binding signal |
| --- | --- |
| ATCGGTAA | 0.201 ± 0.0464 E-score |
| AGGCAAAT | 0.238 ± 0.00762 E-score |
| CAAAATAC | 0.244 ± 0.00367 E-score |
| ATTTATTG | 0.216 ± 0.0481 E-score |
| ATATCGCC | 0.333 ± 0.0165 E-score |
| ACGAAGAT | 0.31 ± 0.00598 E-score |
| AGCAAATC | 0.4187 ± 0.000896 E-score |
| ATTGTGTG | 0.203 ± 0.0438 E-score |
| ATATGATA | 0.219 ± 0.000234 E-score |
| AATATACG | 0.253 ± 0.0484 E-score |
| AACGGATA | 0.215 ± 0.0275 E-score |
| ATCCGCGC | 0.215 ± 0.0363 E-score |
| ATTCCCGG | 0.283 ± 0.0331 E-score |
| ATATGCAT | 0.219 ± 0.0814 E-score |
| AACATAAT | 0.233 ± 0.0831 E-score |
| AATCAGGC | 0.2903 ± 0.0023 E-score |
| ATTTTCAG | 0.282 ± 0.0614 E-score |
| ATATTACG | 0.331 ± 0.0353 E-score |
| ATCCTCAA | 0.322 ± 0.0217 E-score |
| AAATCGAC | 0.341 ± 0.00515 E-score |
| CAGATCCA | 0.23 ± 0.064 E-score |
| AAATCGTG | 0.365 ± 0.0286 E-score |
| CAATCGTA | 0.235 ± 0.0447 E-score |
| AATATCCT | 0.389 ± 0.005 E-score |
| ATAAAATA | 0.22 ± 0.00301 E-score |

| Sequence | binding signal |
| --- | --- |
| ATTCTTAA | 0.276 ± 0.0327 E-score |
| AGAAATCG | 0.338 ± 0.0619 E-score |
| ATCTGTTC | 0.214 ± 0.0509 E-score |
| ATTACTCA | 0.208 ± 0.0879 E-score |
| AAATAAAT | 0.24 ± 0.102 E-score |
| CAAGATTC | 0.406 ± 0.00476 E-score |
| ACGGTATC | 0.297 ± 0.0236 E-score |
| ACGGATTG | 0.277 ± 0.0929 E-score |
| AATCACAT | 0.265 ± 0.0229 E-score |
| ACAGATTG | 0.359 ± 0.0598 E-score |
| CAATCTTC | 0.294 ± 0.0422 E-score |
| AATCGAGC | 0.207 ± 0.052 E-score |
| ACGGAATA | 0.264 ± 0.0173 E-score |
| AATCACGA | 0.339 ± 0.0266 E-score |
| ATATTGAA | 0.203 ± 0.00588 E-score |
| AGATCCCC | 0.378 ± 0.0125 E-score |
| AACGATTC | 0.214 ± 0.0649 E-score |
| ATTCGTAA | 0.208 ± 0.00392 E-score |
| AACAATCC | 0.244 ± 0.0442 E-score |
| AGATATCT | 0.48 ± 0.00495 E-score |
| AATCGATG | 0.268 ± 0.0785 E-score |
| ATATCTCC | 0.388 ± 0.0404 E-score |
| AAAATTTC | 0.276 ± 0.00552 E-score |
| AACTAGAT | 0.208 ± 0.0834 E-score |
| AGATATGA | 0.318 ± 0.00331 E-score |

| Sequence | binding signal |
| --- | --- |
| ATCAAATC | 0.36 ± 0.00877 E-score |
| CAGATTAC | 0.47655 ± 0.000118 E-score |
| AGAGATTA | 0.298 ± 0.025 E-score |
| AATCAATC | 0.25188 ± 0.000161 E-score |
| AAATTTGC | 0.224 ± 0.0355 E-score |
| ACGGAATC | 0.453 ± 0.0108 E-score |
| AATTTCGT | 0.284 ± 0.0162 E-score |
| AATCGAAG | 0.285 ± 0.0157 E-score |
| AATATCTC | 0.391 ± 0.0345 E-score |
| ATGGATTC | 0.425 ± 0.0111 E-score |
| ATCTCAGC | 0.22 ± 0.0276 E-score |
| AATATCAA | 0.322 ± 0.0489 E-score |
| AATATTTG | 0.2529 ± 0.00132 E-score |
| ATTACCTG | 0.213 ± 0.0963 E-score |
| ATTATGGA | 0.277 ± 0.0309 E-score |
| ACAGAATA | 0.257 ± 0.0299 E-score |
| AATCCTAC | 0.3426 ± 0.00211 E-score |
| AAAGTGAT | 0.217 ± 0.169 E-score |
| AAATCTGT | 0.446 ± 0.00579 E-score |
| AAATCACC | 0.333 ± 0.00843 E-score |
| AAGATTTA | 0.333 ± 0.0668 E-score |
| AATAGGAT | 0.218 ± 0.15 E-score |
